For 55 compounds, INHIBITION results are on record in ChEMBL document CHEMBL4513216, “Probing the Open Global Health Chemical Diversity Library for Multistage-Active Starting Points for Next-Generation Antimalarials” (ACS Infect Dis, 2020).

Hit rate of the full screen: of about 69,000 compounds, about 8,600 (12%) showed an effect of 50% or more. Many of the other results were omitted from the sample, so strong results are more common in it than they were.

This assay has as its system Plasmodium berghei. Put plainly: Screen against P. berghei liver stage (PbLuc), transformed with Luciferase, at 10uM. The note with it: tested at 10 uM. Type of assay: functional, HepG2.
Consider `O=C(c1ccncc1)N1CCC2(CC1)C(=O)Nc1ccccc12`, for which the INHIBITION was -16.9%.
The same measure for `Cn1cccc1C(=O)N[C@@H]1CN(Cc2cccs2)[C@@H]2COC[C@@H]21`: -4.88%.
As for `CNc1ncc(CN(C)C(=O)c2cccc(-n3cccn3)c2)cn1`, the figure is 25.8%.
The same measure for `O=C(Nc1c(N2CCCC2)cccc1N1CCCC1)c1ccccn1`: 55.4%; for `N#CCCCOc1cccc(CN2CCCC2c2ccc[nH]2)c1` (stereo not given): 43.1%; for `COc1ccc(NC(=O)C2OC(c3cccs3)=NN2C(C)=O)cc1` (stereo not given): 28.3%.
For the compound `Cc1nc(-c2nnc[nH]2)sc1C(=O)N1CCCC1CC(C)(C)C` (stereo not given), the INHIBITION stood at -10.2%.
The same measure for `Cc1oncc1C(=O)NCc1cc(=O)n2c(n1)CN(C(C)C)CCC2`: 35.4%; for `CC(C)NC(=O)N1CCC2(CC1)Cc1ccccc1CNC2=O`: 29.5%.
For the compound `N#Cc1cccc(Oc2ccc(CN3CCCC3)cc2Cl)n1`, the INHIBITION is reported as 55%.
On to `COCCCC1CCCCN1Cc1cn2cc(C)ccc2n1` (stereo not given), for which the INHIBITION came to -17.2%.
The same measure for `Cn1cccc1CN1CCC2(CCCN(C(=O)c3cccnc3)C2)CC1`: -43.1%; for `OCCN1CCC(F)(F)C2(CCN(c3cccnc3)C2)C1` (stereo not given): 60.2%.
As for `CN(CCCc1n[nH]c(N)c1C#N)C(=O)NC1CC1`, the figure is 23.6%.
The same measure for `CCS(=O)(=O)N1CCC(n2nc(-c3cc(C)oc3C)ccc2=O)CC1`: 21.1%; for `CC(C)C(NC(=O)NCCNc1ncccn1)c1cccs1` (stereo not given): -6.44%.
Take `O=S(=O)(c1ccccc1)N1CCCC(c2nccs2)C1` (stereo not given): the INHIBITION is recorded as 31.6%.
The same measure for `CN1CC2(CCCN(c3cc(N4CCCCC4)ncn3)C2)OC1=O` (stereo not given): 60.1%.
On to `CC(C)(C)Cc1noc2ncc(C(=O)N3CCSCC3)cc12`, for which the INHIBITION is recorded as 37.7%.
For `Cc1nn(C)c2nc(C3CC3)c(Cl)c(C(=O)O)c12`, the INHIBITION is listed as 23.4%.
The same measure for `CCn1nc(C(C)C)cc1C(=O)NCc1nc2ccc(OC)cc2[nH]1`: 37.6%.
The same measure for `Cc1ncccc1C(=O)N1CCC2(CCc3ccccc3C(=O)N2)C1` (stereo not given): 13.79%; for `COc1ncc(NCc2ccc(Cl)c(Cl)c2)cc1C(N)=O`: 71.8%.
The same measure for `Cc1ncc2c(n1)C1(CCN(C(=O)C(C)C)CC1)OCC2`: 3.89%; for `CCN1CC2(CC1=O)CN(C(=O)c1ccoc1)CCN(C(=O)N(C)C)C2` (stereo not given): 20.9%; for `CCCc1noc(CN2CCOCC2C)n1` (stereo not given): 65.6%.
Turning to `CC(C)(C)c1nc(CN(Cc2cccs2)C2CCS(=O)(=O)C2)cs1` (stereo not given), the INHIBITION turned out to be 59.4%.
The same measure for `Nc1ccnc(N2C[C@H]3CC[C@@H](C2)N(CC2CCC2)C3=O)n1`: -32.4%; for `Cc1ccc(C2(O)CCN(C(=O)CCn3ccc(=O)[nH]c3=O)CC2)nc1`: 82%.
As for `Cc1cc(-c2ccnn2C)nc(C2CCCN(S(C)(=O)=O)C2)n1` (stereo not given), the figure is 16.99%; as for `CC(=O)N1CCCN(C(=O)c2ccc(Sc3ccccn3)cc2)CC1`, -0.217%.
As for `Cn1cccc1C(=O)N1CCC2(CC1)CC(N1CCOCC1)C2`, the figure is -23.3%; as for `Cn1nc(CN2CCCC2)c2c1CN(CC1CC1)CC2`, 11.6%; as for `O=C(NCC1CN(c2ncccn2)Cc2nccn2C1)c1cccnc1` (stereo not given), -86.4%.
On to `CCC(NC(=O)C1CCN(C(=O)C2CC2)CC1)c1cn2cccnc2n1` (stereo not given), for which the INHIBITION is 22.9%.
As to `CCC(C)(N)c1nc(=O)c(C)c(C)[nH]1` (stereo not given), the INHIBITION was 43.6%.
The same measure for `CCn1cc(Cn2cc(Cl)c(N)n2)c(C)n1`: -18.8%; for `CC(C)C(NC(=O)NCCNc1cnccn1)c1cccs1` (stereo not given): 36.1%.
With `OC(c1ccccc1)c1cn(C2CCN(Cc3nccs3)CC2)nn1` (stereo not given), the INHIBITION is recorded as 18.5%.
As for `CCc1csc(C2CCCN(C(=O)c3cc(Cl)c[nH]3)C2)n1` (stereo not given), the figure is 11.9%; as for `CCOc1ccc(CN(CCOC)c2nc(C)nc3oc(C)nc23)cc1`, 83.2%.
As for `CCc1ncc2c(n1)CN(c1nnc(C)c(C)c1C#N)CC2`, the figure is -28.7%; as for `COc1ccc(C(O)CNC(=O)NCCc2csc(C)n2)cc1` (stereo not given), 44.1%.
Take `CN1CCCn2c(nc(CNC(=O)c3nccn3C)cc2=O)C1`: the INHIBITION worked out at 13.7%.
The same measure for `CSCC(=O)Nc1nccn1Cc1ccc(Br)cc1`: 50.8%; for `CCC(O)CN1CCN(C(=O)c2sccc2C2CC2)CC1` (stereo not given): 19.5%.
Regarding `CCOCCN1CCN(C=C2NN=C(c3occc3C)O2)CC1CC` (stereo not given), the INHIBITION turned out to be 76.7%.
As for `O=C(CN1CCN(CCO)CC1)NCc1ccc(Cl)s1`, the figure is 53.8%.
The same measure for `CC(C)[C@H]1COC(=O)N1CC(=O)N1CCN(C(=O)c2ccco2)CC1`: 7.6%; for `NC(=O)c1cn[nH]c1C1CCCN1C(=O)c1ccccc1` (stereo not given): 6.26%; for `Cc1csc(N2CCCN(C(=O)c3cccs3)CC2)n1`: 29.2%.
Regarding `COCCN1C(=O)C2(CCC(C(=O)Nc3ccc(C)cc3)CC2)N=C1C` (stereo not given), the INHIBITION is given as 31.4%.
As for `COCCOCC1(CNCc2cccc(OC)c2)C[C@@H](O)[C@@H](O)C1` (stereo not given in full), the figure is 12.4%; as for `CC(C)=CCCC1(C)CCC(=O)N(CCc2nc(N)cc(O)n2)C1` (stereo not given), 21.5%.
In the case of `Cc1nc(Nc2ncccn2)cc(C2CCCN2Cc2ncc[nH]2)n1` (stereo not given), the INHIBITION was 18.9%.
